# From ChEMBL document CHEMBL5308504, “Tm Shift (DSF) assay results for EUbOPEN Chemogenomics Library” (2023)
# Columns and labels:
# [1] = target: Bromodomain-containing protein 4 (Homo sapiens) (UniProt O60885); details: Compound concentration 20.0 uM, Protein concentration 2.0 uM, Result type QC Liability
# [2] = target: T1, Transcription intermediary factor 1-alpha (Homo sapiens) (UniProt O15164); details: Compound concentration 20.0 uM, Protein concentration 2.0 uM, Result type QC Liability
# T1 sequence (whole entry): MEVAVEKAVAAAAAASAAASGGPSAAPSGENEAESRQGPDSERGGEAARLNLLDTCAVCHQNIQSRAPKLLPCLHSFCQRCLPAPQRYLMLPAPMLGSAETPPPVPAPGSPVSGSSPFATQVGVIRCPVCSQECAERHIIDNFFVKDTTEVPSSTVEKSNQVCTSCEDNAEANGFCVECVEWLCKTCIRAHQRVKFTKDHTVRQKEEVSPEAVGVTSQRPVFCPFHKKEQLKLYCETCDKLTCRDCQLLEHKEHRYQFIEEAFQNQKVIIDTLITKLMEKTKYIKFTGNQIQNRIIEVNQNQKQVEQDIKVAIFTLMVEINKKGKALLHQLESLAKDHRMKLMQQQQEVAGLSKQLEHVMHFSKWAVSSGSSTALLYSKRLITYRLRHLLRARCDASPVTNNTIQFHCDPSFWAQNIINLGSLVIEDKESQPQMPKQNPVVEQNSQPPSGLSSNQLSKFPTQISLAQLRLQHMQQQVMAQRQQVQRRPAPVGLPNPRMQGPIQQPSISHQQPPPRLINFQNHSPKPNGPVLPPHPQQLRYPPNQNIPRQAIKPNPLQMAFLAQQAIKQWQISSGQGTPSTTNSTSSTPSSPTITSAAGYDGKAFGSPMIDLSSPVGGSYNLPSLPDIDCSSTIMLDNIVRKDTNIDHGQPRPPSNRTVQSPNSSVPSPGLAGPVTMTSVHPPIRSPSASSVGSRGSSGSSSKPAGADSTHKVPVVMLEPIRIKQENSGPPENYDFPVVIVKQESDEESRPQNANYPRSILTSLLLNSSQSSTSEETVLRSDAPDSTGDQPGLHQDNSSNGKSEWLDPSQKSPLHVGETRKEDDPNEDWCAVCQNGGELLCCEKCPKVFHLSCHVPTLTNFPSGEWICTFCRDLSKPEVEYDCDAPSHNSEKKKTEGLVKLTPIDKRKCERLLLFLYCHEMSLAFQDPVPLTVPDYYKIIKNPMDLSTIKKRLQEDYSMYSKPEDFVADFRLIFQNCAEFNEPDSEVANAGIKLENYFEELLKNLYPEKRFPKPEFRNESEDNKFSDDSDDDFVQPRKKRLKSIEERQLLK
Structure (SMILES),ΔTm [1] [°C],ΔTm [2] [°C]
O=C(NC[C@@H]1[C@H]2CN(C(=O)OCc3cc(C(F)(F)F)cc(C(F)(F)F)c3)C[C@@H]12)c1ccc2[nH]nnc2c1,2.07,1.3
Cc1nccc(COC(=O)N2C[C@@H]3[C@@H](CNC(=O)c4ccc5[nH]nnc5c4)[C@@H]3C2)n1,-4.78,0.34
Fc1ccc(-c2nc(-c3ccc4ccccc4c3F)[nH]c2-c2ccncc2)cc1,-0.46,-0.4
CCCCc1oc2ccccc2c1C(=O)c1cc(I)c(OCCN(CC)CC)c(I)c1,-4.02,-4.38
CCOC(=O)c1ccc(CN(Cc2ccc(-c3cccc(S(C)(=O)=O)c3)cc2)S(=O)(=O)c2c(C)cc(C)cc2C)o1,-4.78,0.5
COC1(C#Cc2ccc(Cl)c(-c3ncc4c(n3)-c3sc(NC(C)=O)nc3CC4)c2)CCN(C)CC1,-2.24,-3.35
CCN(C)S(=O)(=O)Nc1cccc(-c2ccc3c(NC(=O)C4CC4)n[nH]c3c2)c1,0.55,-0.53
CCS(=O)(=O)c1ccc(OC)c(Nc2ncc(-c3cccc(F)c3)o2)c1,-2.4,-1.42
C1=Cc2ccccc2C(=C2CCN(CCCCc3nnn[nH]3)CC2)c2ccccc21,-12.7,-0.3
COc1cc(-c2cncc(-c3ccc(N4CCN(C(C)C)CC4)cc3)c2C)cc(F)c1C(=O)N1CCCC1,-3.15,-3.48
CCn1c(-c2nonc2N)nc2cncc(C(=O)N3CC[C@H](N)C3)c21,-0.13,-1.91
CNC(=O)c1nnc(NC(=O)C2CC2)cc1Nc1cccc(-c2ncn(C)n2)c1OC,-2.45,-4.06
COc1cc(Nc2cnc(C#N)c(O[C@H](C)CN(C)C)n2)ncc1-c1cnn(C)c1,-1.55,-2.76
